This is an account of results in PubChem BioAssay (NCI).

The nature of assay [1]: NCI Yeast Anticancer Drug Screen. Data for the rad50 strain (AID 155).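 Note: 0% = growth of vehicle-only cultures of the same strain.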 The settings on record: S. cerevisiae rad50 strain growth inhibition; at 50.0 µM; stronger effect = higher value. In a few lines:
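Genetically altered yeast (DNA repair pathway); compound treatment; growth inhibition vs vehicle ctrl.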

Assay [2] is described as follows: NCI Yeast Anticancer Drug Screen. Data for the mec2-1 strain (AID 157). Particulars: S. cerevisiae mec2-1 strain, at 50.0 µM, stronger effect = higher value. In a few lines: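 Test agents were screened against the mec2-1 yeast strain, with defined DNA repair or cell cycle alteration. Growth was scored as inhibition against vehicle-only controls.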
A short description of assay [3]: NCI Yeast Anticancer Drug Screen. Data for the sgs1 mgt1 strain (AID 161).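 Note: 0% = growth of cultures given vehicle only.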 The settings on record: S. cerevisiae sgs1 mgt1 strain, at 50.0 µM, stronger effect = higher value. In a few lines:
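Genetically altered yeast, compound exposure, growth inhibition relative to vehicle.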

Assay [4] is described as follows: NCI Yeast Anticancer Drug Screen. Data for the cln2 rad14 strain (AID 165).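 Note: 0% = growth equal to vehicle treated cultures.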 Particulars: S. cerevisiae cln2 rad14 strain, at 50.0 µM, stronger effect = higher value. In a few lines: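 Growth of compound-exposed yeast (cln2 rad14 genotype) measured and expressed as inhibition relative to vehicle.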
The nature of assay [5]: NCI Yeast Anticancer Drug Screen. Data for the bub3 strain (AID 167). The settings on record: S. cerevisiae bub3 mutant strain, at 50.0 µM, stronger effect = higher value. In a few lines: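 Yeast carrying a defined mutation is treated with each compound, and growth is compared with that of vehicle-exposed cells to give inhibition.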
Assay [6] can be described thus: NCI Yeast Anticancer Drug Screen. Data for the mlh1 rad18 strain (AID 175). The settings on record: S. cerevisiae mlh1 rad18 strain growth inhibition; at 50.0 µM; stronger effect = higher value. In a few lines:
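In this whole-cell yeast screen, a strain with altered DNA damage repair is challenged with compound, and its growth is measured against matched vehicle-treated controls.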

Molecules are shown by their SMILES. About 79,000 compounds went through this panel and 15% of them were active in at least one assay; those are over-represented in the sample as a whole. A number with no mark means an inactive call. Active and inactive are the calls of the source. Cut-off read from the data, not from the text of the source: active = growth inhibition above about 70%; inactive = the rest.

On to `C1CN([PH+](N2CC2)N2CC2)CCO1.[C-]#[O+].[C-]#[O+].[C-]#[O+].[C-]#[O+].[C-]#[O+].[Mo]`, for which the growth inhibition was -17.9% in assay [1]; -1.7% in assay [2]; -7.3% in assay [3]; -31.4% in assay [4]; 3.9% in assay [5]; 3.95% in assay [6].

On to `CCOC(=O)/C=C1\Nc2ccccc2C(c2ccccc2)=NC1OC(C)=O` (configuration not stated), for which the growth inhibition was 39.1% in assay [1]; -20.6% in assay [2]; 22.6% in assay [3]; 23.6% in assay [4]; -13.7% in assay [5]; -9% in assay [6].

Turning to `CC(C)(C)c1cc(C#N)cc(Br)c1OP(=O)(Oc1c(Br)cc(C#N)cc1C(C)(C)C)c1ccccc1`, the growth inhibition in assay [1] was -9.6%; in assay [2], -7.5%; in assay [3], -28.8%; in assay [4], -3%; in assay [5] it was -24%; in assay [6], -17.6%.

As for `CC1(C)N=C(N)N=C(N)N1c1ccc(CCCCc2ccc(S(=O)(=O)F)c(Cl)c2)c(Cl)c1`, the growth inhibition in assay [1] was 99.2% (active); in assay [2] it was 99.5% (active); in assay [3] it was 99.4% (active); in assay [4], 99.2% (active); in assay [5], 99.3% (active); in assay [6] it was 99.3% (active).

Turning to `COc1ccc(C(c2c(O)c3ccccc3oc2=O)c2c(O)c3ccccc3oc2=O)cc1`, the growth inhibition was -15.3% in assay [1]; -0.35% in assay [2]; -14.4% in assay [3]; -18.2% in assay [4]; 1% in assay [5]; -0.7% in assay [6].

Take `C1=[N+]2CCCC2Cc2ccc3ccccc3c21` (configuration not stated): the growth inhibition was -17.8% in assay [1]; -6.1% in assay [2]; -4.15% in assay [3]; -16.4% in assay [4]; -4.6% in assay [5]; -8.85% in assay [6].

Turning to `CCC1(C(C)C)C(=O)NC(=S)N(C)C1=O` (configuration not stated), the growth inhibition in assay [1] was 29.6%; in assay [2], -5.45%; in assay [3] it was 2.9%; in assay [4], 2.85%; in assay [5], 0.95%; in assay [6], 12.8%.

For the compound `O=[N+]([O-])c1ccc(SCl)c([N+](=O)[O-])c1`, the growth inhibition is 31.9% in assay [1]; 11.1% in assay [2]; 18.8% in assay [3]; 14.6% in assay [4]; 31.9% in assay [5]; 17.9% in assay [6].

Take `NC(=O)C(F)(F)Cl`: the growth inhibition in assay [1] is 12.8%; in assay [2], 7.1%; in assay [3], -20.4%; in assay [4], 12.3%; in assay [5], -28.8%; in assay [6], -19.2%.

For the compound `Clc1cc[c]([Pb]([Cl])([Cl])[c]2ccc(Cl)cc2)cc1`, the growth inhibition is 22.9% in assay [1]; 17% in assay [2]; 27.9% in assay [3]; 52.2% in assay [4]; 36.5% in assay [5]; 13.7% in assay [6].

Consider `NP(=S)(Oc1ccc(Cl)cc1)Oc1ccc(Cl)cc1`, for which the growth inhibition in assay [1] is 96.8% (active); in assay [2] it was 65.1%; in assay [3], 97.7% (active); in assay [4], 60.7%; in assay [5] it was 49.3%; in assay [6] it was 91.5% (active).

As for `O.O.O=Cc1ccccc1O.O=Cc1ccccc1O.[Ni]`, the growth inhibition was 47.1% in assay [1]; 52.4% in assay [2]; 64.7% in assay [3]; 17.1% in assay [4]; 51.5% in assay [5]; 76.9% (active) in assay [6].

As for `CC1(C)CCCC(C)(C)N1[P-]C(=O)[P-]N1C(C)(C)CCCC1(C)C.[C-]#[O+].[C-]#[O+].[C-]#[O+].[C-]#[O+].[C-]#[O+].[C-]#[O+].[Fe].[Fe]` (configuration not stated), the growth inhibition in assay [1] was -11.2%; in assay [2] it was 3.65%; in assay [3], -2%; in assay [4], 13.6%; in assay [5], -5.7%; in assay [6] it was 8.45%.

On to `COC(=O)C1(C(=O)OC)ON1C(C)(C)C` (configuration not stated), for which the growth inhibition in assay [1] is -48.5%; in assay [2] it was -17.6%; in assay [3] it was -17.6%; in assay [4], -57.8%; in assay [5], -5%; in assay [6], -11.6%.

Consider `N#CC(C#N)c1ccccc1`, for which the growth inhibition in assay [1] was 29.1%; in assay [2], 2.6%; in assay [3] it was 3.5%; in assay [4] it was -4.05%; in assay [5] it was 8.75%; in assay [6], 1.2%.

As to `c1ccc2c(c1)Nc1ccccc1S2`, the growth inhibition in assay [1] was 41%; in assay [2] it was 10.1%; in assay [3] it was 17.9%; in assay [4] it was 28.4%; in assay [5] it was 28.5%; in assay [6] it was 34.2%.

Turning to `CCN1C(=O)C(=C/C=C/c2ccc([N+](=O)[O-])cc2)C(=O)N(CC)C1=S`, the growth inhibition in assay [1] was 8.55%; in assay [2], 9.95%; in assay [3] it was 19.1%; in assay [4], 19.9%; in assay [5], 18.6%; in assay [6], 18.1%.

As for `CC(=O)NC(Cc1ccc(N(CCCl)CCCl)cc1)C(=O)NC(CC(C)C)C(=O)O` (configuration not stated), the growth inhibition in assay [1] is 2.85%; in assay [2], 22.6%; in assay [3] it was -4.15%; in assay [4], 5.75%; in assay [5] it was 2.7%; in assay [6], 21.7%.

Consider `Cc1cc(NN=O)nc(C)n1`, for which the growth inhibition was -3.05% in assay [1]; -4.05% in assay [2]; -1.35% in assay [3]; -14.4% in assay [4]; -1.8% in assay [5]; 5.7% in assay [6].

For `O=C(O)c1cc(C(=O)O)cc(S(=O)(=O)F)c1`, the growth inhibition in assay [1] was 13.5%; in assay [2], 3.75%; in assay [3], 19.6%; in assay [4] it was 10.6%; in assay [5], -4.05%; in assay [6] it was 7.5%.

Regarding `O=C(O)C(Cl)(Cl)Cl`, the growth inhibition in assay [1] was -0.6%; in assay [2], -22.6%; in assay [3], -15.8%; in assay [4], 14.4%; in assay [5], -17.4%; in assay [6], 21.1%.

For the compound `CC1CCC2NCCNC2C1` (configuration not stated), the growth inhibition in assay [1] was 2.45%; in assay [2], 6.65%; in assay [3], -8.9%; in assay [4], 5.35%; in assay [5], 0.65%; in assay [6] it was 23.4%.
